Hits are enriched below; roughly 27% of the tested compounds scored in any of these assays.
CYP2C19 inh: blockers of cytochrome P450 2C19 activity – biochemical, luminescence, ADME assay, primary screen | CYP2C19 Supersomes, luciferin-H EGE luminescence, 30 min | P33261 | 96,000 tested, 21% active | inhibition, % at 5 µM;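 active = CYP2C19 inhibition above a set limit at 5 µM in the primary screen, cut at about 50% in these data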;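 also: plate controls were negative control wells for no effect and 2.5 mM tranylcypromine positive control for full effect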
CYP2C19 activ: human CYP2C19 activators, primary screen, biochemical, luminescence; activation factor at 5 µM; Cytochrome P450 2C19 (Homo sapiens), P33261; recombinant CYP2C19, luciferin-H EGE luminescence; stronger effect = higher value; 0 = fully inhibited enzyme, 1 = untreated enzyme; 96,000 tested, under 10 active; AID 1025, 2008;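 active = activation factor of at least 2 at 5 µM in the primary screen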;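 also: 0 = wells with 2.5 mM tranylcypromine and 1 = vehicle-only wells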
CYP2C9 inhib: blockers of cytochrome P450 2C9 activity – biochemical, luminescence, ADME assay, primary screen; P11712; CYP2C9 Supersomes, luciferin-H conversion; inhibition, % at 5 µM; 96,000 tested, 20% active;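 active = blocking of liver enzyme CYP2C9 beyond about 50% at 5 µM, limit read from the data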
CYP2C9 activ: human CYP2C9 activators, primary screen, biochemical, luminescence; Cytochrome P450 2C9 (Homo sapiens), P11712; recombinant CYP2C9, luciferin-H conversion; stronger effect = higher value; factor 1 = untreated enzyme, 0 = blocked; activation factor at 5 µM; 96,000 tested, 1.4% active;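 active = activation factor of 2 or more for CYP2C9 at a 5 µM dose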;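 also: 0 = sulfaphenazole-blocked wells and 1 = vehicle-only wells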
Cav3 T inh: Cav3.2 calcium influx blockers – cell-based, Fluo-4 calcium fluorescence, FDSS, MLSMR library, primary screen | Voltage-dependent T-type calcium channel subunit alpha-1H (Homo sapiens), O95180 | Cav3.2-expressing cells; stronger effect = lower value | AID 449739, 2010 | B-score at 10 µM | 100,000 tested, 4% active;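 active = single-dose well whose peak fluorescence ratio is a statistical outlier from its plate by either plate-standardised score or position-corrected B-score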
Target sequence (O95180 whole entry, looked up): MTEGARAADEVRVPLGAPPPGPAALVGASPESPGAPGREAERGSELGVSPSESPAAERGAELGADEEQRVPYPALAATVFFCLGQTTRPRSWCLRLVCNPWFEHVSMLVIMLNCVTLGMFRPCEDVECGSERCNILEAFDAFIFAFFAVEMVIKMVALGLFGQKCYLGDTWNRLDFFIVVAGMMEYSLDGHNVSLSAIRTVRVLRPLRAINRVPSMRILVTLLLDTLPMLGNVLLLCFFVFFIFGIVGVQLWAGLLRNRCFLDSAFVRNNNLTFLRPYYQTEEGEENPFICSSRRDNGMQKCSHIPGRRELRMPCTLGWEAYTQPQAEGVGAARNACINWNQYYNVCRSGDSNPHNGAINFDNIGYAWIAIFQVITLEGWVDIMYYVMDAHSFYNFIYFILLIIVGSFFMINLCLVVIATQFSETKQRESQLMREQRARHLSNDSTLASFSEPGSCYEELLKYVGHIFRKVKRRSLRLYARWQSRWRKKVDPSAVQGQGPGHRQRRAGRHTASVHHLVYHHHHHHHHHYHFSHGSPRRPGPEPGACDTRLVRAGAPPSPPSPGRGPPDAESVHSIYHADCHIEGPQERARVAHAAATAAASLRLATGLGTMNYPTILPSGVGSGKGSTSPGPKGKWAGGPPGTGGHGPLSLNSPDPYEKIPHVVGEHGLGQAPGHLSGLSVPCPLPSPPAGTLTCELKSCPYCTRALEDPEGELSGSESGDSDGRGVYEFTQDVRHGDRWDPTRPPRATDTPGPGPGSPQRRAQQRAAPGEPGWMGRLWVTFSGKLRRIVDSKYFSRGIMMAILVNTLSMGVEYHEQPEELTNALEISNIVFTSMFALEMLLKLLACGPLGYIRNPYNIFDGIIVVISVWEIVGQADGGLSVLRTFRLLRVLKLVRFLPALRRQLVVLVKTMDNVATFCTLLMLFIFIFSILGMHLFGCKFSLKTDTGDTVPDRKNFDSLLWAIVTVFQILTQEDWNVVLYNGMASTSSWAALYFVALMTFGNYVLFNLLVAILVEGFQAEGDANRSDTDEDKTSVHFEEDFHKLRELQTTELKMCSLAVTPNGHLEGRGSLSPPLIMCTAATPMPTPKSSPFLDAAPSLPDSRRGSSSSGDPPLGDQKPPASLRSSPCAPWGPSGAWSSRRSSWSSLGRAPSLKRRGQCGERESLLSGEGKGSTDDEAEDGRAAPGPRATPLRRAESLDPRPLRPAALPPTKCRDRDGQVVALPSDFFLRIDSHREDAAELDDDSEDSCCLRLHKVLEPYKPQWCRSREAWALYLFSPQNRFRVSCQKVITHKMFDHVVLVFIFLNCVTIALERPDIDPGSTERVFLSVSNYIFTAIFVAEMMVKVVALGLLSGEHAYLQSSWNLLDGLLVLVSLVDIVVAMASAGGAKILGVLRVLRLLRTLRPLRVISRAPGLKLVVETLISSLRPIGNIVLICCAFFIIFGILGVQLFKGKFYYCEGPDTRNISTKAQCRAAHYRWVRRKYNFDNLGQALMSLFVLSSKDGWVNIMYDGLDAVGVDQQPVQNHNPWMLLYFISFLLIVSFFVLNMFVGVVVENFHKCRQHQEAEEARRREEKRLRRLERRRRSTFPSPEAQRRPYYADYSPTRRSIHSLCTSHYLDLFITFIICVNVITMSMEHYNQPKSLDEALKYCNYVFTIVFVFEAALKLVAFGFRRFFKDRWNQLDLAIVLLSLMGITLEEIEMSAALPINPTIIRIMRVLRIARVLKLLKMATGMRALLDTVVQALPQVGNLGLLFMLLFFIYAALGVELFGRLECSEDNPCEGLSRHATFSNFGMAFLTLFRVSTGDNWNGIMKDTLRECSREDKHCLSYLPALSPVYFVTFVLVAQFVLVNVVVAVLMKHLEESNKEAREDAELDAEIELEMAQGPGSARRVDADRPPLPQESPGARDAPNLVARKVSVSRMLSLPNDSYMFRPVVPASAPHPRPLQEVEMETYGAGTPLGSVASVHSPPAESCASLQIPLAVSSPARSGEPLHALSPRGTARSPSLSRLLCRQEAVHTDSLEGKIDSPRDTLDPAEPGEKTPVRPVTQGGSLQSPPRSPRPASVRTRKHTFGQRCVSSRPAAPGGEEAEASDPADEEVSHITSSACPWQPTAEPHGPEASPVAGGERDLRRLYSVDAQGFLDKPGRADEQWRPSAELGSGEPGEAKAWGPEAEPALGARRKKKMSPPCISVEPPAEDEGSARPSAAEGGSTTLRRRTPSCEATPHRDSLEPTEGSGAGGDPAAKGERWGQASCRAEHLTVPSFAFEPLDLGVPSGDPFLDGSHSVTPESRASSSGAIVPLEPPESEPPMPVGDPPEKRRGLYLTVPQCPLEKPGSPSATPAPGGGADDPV
* = called active by the depositor; / = no result given.

SMILES	CYP2C19 inh	CYP2C19 activ	CYP2C9 inhib	CYP2C9 activ	Cav3 T inh
COc1ccccc1NC(=O)c1ccc(S(=O)(=O)N2CCCC2)cc1	5	1	24	0.8	/
O=C1c2ccccc2C(=O)N1CCCc1nc(-c2ccncc2)no1	41	0.6	43	0.6	0.82
CCOC(=O)CNc1nnc(SCC(=O)OCC)[nH]c1=O	5	1	2	1	-0.31
CNC(=O)CN(c1ccc(F)cc1)S(=O)(=O)c1cc(C)ccc1OC	82*	0.2	80*	0.2	-3.5
c1ccc2c(CSc3nnc(-c4ccncc4)o3)cccc2c1	96*	0	91*	0.1	-0.89
CC1(C)Cc2ccccc2-c2nc3ccccc3c(=O)n21	18	0.8	34	0.7	-0.91
CSC1=C(C#N)C2(CCCC2)C(C#N)=C(N)N1	77*	0.2	63*	0.4	/
N#CCCCCn1c(-c2cncs2)nc2ccccc21	56*	0.4	-9	1.1	-2.2
Cc1cc(N)n2ncc(-c3ccccc3)c2n1	38	0.6	35	0.7	0.19
O=C(N[C@@H](Cc1ccccc1)C(=O)OCc1ccccc1)c1nc[nH]c1C(=O)NCc1ccccc1	/	/	/	/	0.036
COc1cc(OC)cc(OCC(O)Cn2ccnc2)c1 (stereo unspecified)	98*	0	91*	0.1	-0.17
O=C(Nc1nnc(CCS(=O)(=O)c2ccc(Br)cc2)s1)c1ccc([N+](=O)[O-])cc1	-8	1.1	-11	1.1	0.87
CC(C)c1nc(SCc2c(F)cccc2Cl)c2c(=O)n(C)c(=O)n(C)c2n1	1	1	67*	0.3	-1.9
CCOC(=O)C1CSc2[nH]c(=O)sc2C1c1ccccc1 (stereo unspecified)	81*	0.2	62*	0.4	-0.037
COc1ccc(NC(=O)C2Cc3ccccc3CN2C(=O)c2ccccc2)cn1 (stereo unspecified)	12	0.9	19	0.8	-0.37
COc1ccccc1NC(=O)c1ccc(-c2ccccc2F)o1	4	1	-2	1	0.039
CCn1ncc(/C=C/C(=O)NCc2cnn(C)c2C)c1C	-16	1.2	-14	1.1	0.68
O=S(=O)(NCc1ccccc1)c1cnc[nH]1	62*	0.4	95*	0.1	0.12
Cc1nn(C)c(C)c1S(=O)(=O)NCc1cccs1	11	0.9	-4	1	0.69
Cc1ccc(SCC(=O)Nc2ccccc2C(=O)O)cc1	34	0.7	85*	0.2	-1.7
CCOC(=O)c1c(C)cc(C)n2c1nc1ccccc12	-18	1.2	-24	1.2	0.96
Cc1onc(-c2ccccc2Cl)c1C(=O)Nc1ccc(-c2nnc3n2CCCCC3)cc1	18	0.8	3	1	0.16
Cc1ccccc1Cn1ccc(NC(=O)c2cnn3c2NC(c2ccccc2)CC3C(F)(F)F)n1 (stereo unspecified)	67*	0.3	96*	0	-2.3
CCCCn1c(N)c(Sc2ccc(Cl)cc2)c(=O)[nH]c1=O	42	0.6	17	0.8	-0.27
O=C(CN(Cc1ccccc1F)C(=O)Cn1nnc(-c2cccs2)n1)NC1CCCCC1	4	1	31	0.7	-6.3*
SMILES	CYP2C19 inh	CYP2C19 activ	CYP2C9 inhib	CYP2C9 activ	Cav3 T inh
CCOC(=O)Nc1ccc(S(=O)(=O)Nn2cnnc2)cc1	11	0.9	30	0.7	0.44
O=C1/C(=C/c2ccc(N3CCOCC3)o2)SC(=Nc2ccccc2)N1CCc1c[nH]c2ccccc12	26	0.7	63*	0.4	/
C[C@@H]1C[C@H](Nc2ccccc2)c2ccccc2N1C(=O)c1cccnc1	84*	0.2	38	0.6	-0.72
Cc1cccc(N2CCN(C(=O)c3cc4c(=O)n(C)c5ccccc5c4n3C)CC2C)c1 (stereo unspecified)	99*	0	94*	0.1	-4.4*
NC(=O)c1ccccc1NS(=O)(=O)Cc1ccccc1	50	0.5	-295	4*	-0.057
CCn1c(COc2ccc(C)cc2)nnc1SCC(=O)Nc1ccc2c(c1)OCCO2	9	0.9	28	0.7	0.036
COc1ccc(-c2nc(CN3CCC(C(=O)N4CCc5ccccc54)CC3)c(C)o2)cc1OC	13	0.9	30	0.7	-4.1
Cc1ccc(NC(=O)N(Cc2ccc3c(c2)OCO3)Cc2cc3cc4c(cc3[nH]c2=O)OCCO4)cc1	-4	1	-3	1	-0.83
COC(=O)[C@@]1(Cc2ccccc2)[C@@H]2C(=CC(=O)[C@H]2CC(=O)C(=O)N(C)C)CN1C(=O)c1ccccc1	/	/	/	/	1.9
O=C(CSc1ccccn1)N1CCN(c2ccccc2)CC1	99*	0	45	0.6	0.21
Cc1ccc(CNC(=O)CCc2ccc(S(=O)(=O)NC3CCCCC3)cc2)cc1	52*	0.5	69*	0.3	-4.1
CCOC(=O)c1cnn(CCOC(=O)Cc2cccs2)c1NC(=O)Cc1cccs1	88*	0.1	89*	0.1	1.9
Cc1ccc(S(=O)(=O)NNC(=O)C2Cc3c(ccc4ccccc34)O2)cc1 (stereo unspecified)	20	0.8	56*	0.4	-2.2
CCc1ccc(NC2=NC(C(=O)NC3CCCCC3)CC(=O)N2)cc1 (stereo unspecified)	-17	1.2	-24	1.2	0.92
OCCN(Cc1ccccc1)Cc1cccc(C(F)(F)F)c1	73*	0.3	20	0.8	-1.6
Cc1c(C(=O)NCc2cccnc2)oc2ccc(S(=O)(=O)N3CCCCC3)cc12	/	/	/	/	0.28
Cc1cc(N2CCOCC2)n2nc(C)c(-c3ccccc3)c2n1	0	1	2	1	3.8*
COCCNC(=O)Cc1ccc(Br)cc1	56*	0.4	-7	1.1	0.4
O=C(NCCCn1ccnc1)c1cc(-c2cccs2)on1	79*	0.2	48	0.5	0.65
Cc1cc(NC(=O)CSc2cn(C)c3ccccc23)no1	95*	0.1	9	0.9	-1.7
CC(Cc1ccccc1)C(=O)NCc1nc2ccccc2s1 (stereo unspecified)	/	/	/	/	-0.21

Bioassay records from PubChem.
